Screening data: PubChem BioAssay, National Center for Advancing Translational Sciences (NCATS)
Rows were chosen to be rich in hits. Some 1.8% of all compounds tested hit in one or more screens of this group.
TSHR antag = blocks TSH signaling through the human TSH receptor; TSHR-expressing cells, TSH-stimulated cAMP HTRF, 2 h; stronger effect = lower value; P16473; hit rate 0.2% among 330,000; activity change, negative = inhibition, % at 11.5 µM; AID 504810;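 active means activity change below a set negative limit, meaning inhibition stronger than a set level, cut at about -70% in these data; inconclusive means activity change between two set negative limits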; further: on the % scale 0 is the no-effect control and ±100 the full control effect
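Competitive HTRF cAMP read-out (cryptate anti-cAMP antibody, cAMP-d2; 30 min, room temperature) in freshly harvested TSHR cells. Compounds added before TSH at EC80 (4nM final), followed by 2 hours' incubation at 37 deg C.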
PTHR1 agonist = PTHR1 (human) receptor agonism; Q03431; HEK293 GP2 PTHR1 cells, GloSensor cAMP luminescence, 1 h; Potency, µM (series often up to 115 µM), without a hit: top-dose activation, most hits filed as activators; hit rate 0.075% among 410,000; further: potency means the concentration at half of the fitted maximal effect; nearly all actives have a fitted effect of over 55% in size
Target sequence (Q03431 whole entry, looked up): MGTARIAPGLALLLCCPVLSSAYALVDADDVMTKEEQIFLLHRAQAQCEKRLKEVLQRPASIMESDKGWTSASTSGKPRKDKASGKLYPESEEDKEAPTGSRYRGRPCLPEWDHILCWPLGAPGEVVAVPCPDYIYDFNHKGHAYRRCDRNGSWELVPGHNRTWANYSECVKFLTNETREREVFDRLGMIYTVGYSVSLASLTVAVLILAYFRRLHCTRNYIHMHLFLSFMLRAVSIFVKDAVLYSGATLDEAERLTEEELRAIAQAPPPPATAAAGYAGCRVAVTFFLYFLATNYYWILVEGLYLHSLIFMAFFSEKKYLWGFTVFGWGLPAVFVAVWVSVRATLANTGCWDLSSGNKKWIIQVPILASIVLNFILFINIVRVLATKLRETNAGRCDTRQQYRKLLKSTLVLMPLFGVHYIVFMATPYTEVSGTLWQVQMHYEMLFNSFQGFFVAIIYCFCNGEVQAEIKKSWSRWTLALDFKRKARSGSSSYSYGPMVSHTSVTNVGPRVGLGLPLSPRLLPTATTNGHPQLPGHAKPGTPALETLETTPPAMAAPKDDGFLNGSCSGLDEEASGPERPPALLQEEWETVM
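HEK-293-derived GP2 cells expressing PTHR1 and a GloSensor cAMP reporter, 3,000/well, plated overnight, given luciferin plus IBMX (each 0.5 mM as added) for 1 h at 37 °C, then compound for 1 h at 37 °C. Luminescence was read after 15 min at room temperature.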
HEK293 tox = cytotoxicity counter-screen for GLP-1 receptor inverse agonists | HEK293 cAMP-luciferase reporter cells, luminescence, 24 h | Potency, µM (top dose mostly 38.3 µM), for the others: at the top dose activity change, negative = inhibition, actives largely listed as inhibitors | hit rate 0.13% among 410,000 | AID 624418;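 further: loss of luciferase light is scored as toxicity; potency means the concentration at half of the fitted maximal effect; on the % scale 0 is the no-effect control and ±100 the full control effect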
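1536-well qHTS counterscreen of the MLSMR; 200 cells/uL, 12 h pre-incubation, 23 nL cpd, 24 h at 37 deg C 5% CO2, luciferase detection reagent, 12 min RT, luminescence. Inhibition = undesired.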
GLP-1R inv ag = acts as inverse agonist at human GLP-1 receptor; P43220; HEK293 GLP-1R CRE-luciferase, luminescence, 24 h; GLP-1R form is constitutively active; Potency, µM (top dose mostly 38.3 µM), for the others: at the top dose activity change, negative = inhibition, usual class: inhibitors; hit rate 1.6% among 410,000; AID 624417; further: potency means the concentration at half of the fitted maximal effect; on the % scale 0 is the no-effect control and ±100 the full control effect; nearly all actives have a fitted effect of over 55% in size
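GLP-1R inverse agonism mode: basal reporter luminescence in engineered HEK293 cells measured after one day of compound exposure at 37 deg C, with a 12 min room-temperature detection step.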
GLP1R ag = agonists of human GLP-1 receptor. Potency, µM (titrated, usually from 45.6 µM), without a hit: at the top dose activation, usual class: activators. HEK293 GLP-1R CRE-luciferase, luminescence, 4-6 h; cells express a hypersensitive GLP-1R form. hit rate 0.007% among 380,000. P43220. AID 624172; further: potency means the concentration at half of the fitted maximal effect; % of control where 0% means no effect
Active calls of the source: *; [ ] = another dose, or the depositor's remark. Unless noted, the call rests on the fitted dose curve; in most records, active means well fitted curve in the direction sought with a large enough effect; inconclusive means small, poorly fitted or top-dose-only effect, or another doubt; inactive means no such curve, though single readings can be large; an effect the other way counts as inactive or inconclusive.

Screening Cc1ccnc(NC(=O)c2ccc(S(=O)(=O)N3CCCCCC3)cc2)c1 returned TSHR antag -6, PTHR1 agonist -22%, HEK293 tox 7%, GLP-1R inv ag 11µM* and GLP1R ag 7%.
For CCc1cc(CNC(=O)CC2C(=O)NCCN2Cc2ccc(-c3ccccc3)cc2)on1 (centres undefined) the results were TSHR antag -113*, PTHR1 agonist -2%, HEK293 tox 8%, GLP-1R inv ag 17% and GLP1R ag 3%.
Screening Cc1ccc(S(=O)(=O)Nc2ccccc2N2CCCCC2)cc1 returned TSHR antag -49, PTHR1 agonist -18%, HEK293 tox -23%, GLP-1R inv ag 2.8µM* and GLP1R ag 1%.
For O=[N+]([O-])c1ccc(Cl)cc1NCc1cccnc1 the results were PTHR1 agonist -7%, HEK293 tox -3%, GLP-1R inv ag 5.6µM* and GLP1R ag 22%.
Screening O=C(Nc1ccc(Cl)c(S(=O)(=O)N2CCOCC2)c1)c1ccc2c(c1)OCO2 returned TSHR antag -16, PTHR1 agonist -47%, HEK293 tox -17%, GLP-1R inv ag 11µM* and GLP1R ag 0%.
Oc1ccc2ccccc2c1N=Nc1ccccn1 was read as TSHR antag -10, PTHR1 agonist inactive, HEK293 tox 2.5µM*, GLP-1R inv ag inconclusive and GLP1R ag inconclusive.
`CCn1c2ccccc2c2cc(/C=N/n3c(-c4cc(C)[nH]n4)n[nH]c3=S)ccc21` gave TSHR antag -21, PTHR1 agonist inactive, HEK293 tox -23%, GLP-1R inv ag 2.5µM* and GLP1R ag 17%.
Screening O=C(CC1CC2CCC1C2)OCC(=O)c1c[nH]c2ccccc12 (centres undefined) returned TSHR antag 0, PTHR1 agonist -26%, HEK293 tox -21%, GLP-1R inv ag 10µM* and GLP1R ag 4%.
`Cc1ccc(C)n1-n1c(C)nc2sc3c(c2c1=O)CCCCC3` gave TSHR antag -2, PTHR1 agonist -3%[57.5 µM], HEK293 tox -13%, GLP-1R inv ag 11µM* and GLP1R ag 2%.
For O=C(Nc1ncc(S(=O)(=O)c2ccc([N+](=O)[O-])cc2)s1)c1cccc2ccccc12 the results were TSHR antag -82*, PTHR1 agonist -23%, HEK293 tox -23%, GLP-1R inv ag -5% and GLP1R ag -13%.
`Cc1cc(C)cc(-n2ccnc2SCC(=O)Nc2ccccc2F)c1` gave PTHR1 agonist inactive, HEK293 tox -2%, GLP-1R inv ag -28% and GLP1R ag 6%.
For CCN(CC)CCNC(=O)c1ccc(NS(C)(=O)=O)cc1 the results were TSHR antag -6 and GLP1R ag -5%.
COc1ccccc1CC(=O)N(Cc1ccccc1)c1ccc(C)cc1 was read as TSHR antag 2, PTHR1 agonist inactive, HEK293 tox -20%, GLP-1R inv ag 8.9µM* and GLP1R ag 12%.
`O=C(CCCSc1nnnn1-c1cccc2ccccc12)c1ccc(F)cc1` gave TSHR antag -3, PTHR1 agonist -17%, HEK293 tox -5%, GLP-1R inv ag 10µM* and GLP1R ag 10%.
`CCc1c(C)sc2c1CCN(Cc1cccc(F)c1)C2c1ccccc1` (centres undefined) gave PTHR1 agonist -34%, HEK293 tox -2% and GLP-1R inv ag inconclusive.
CCN1CCN(C(=O)Cn2nc(-c3ccc(Cl)cc3)ccc2=O)CC1 was read as TSHR antag 6, PTHR1 agonist -7%, HEK293 tox 12%, GLP-1R inv ag 2.8µM* and GLP1R ag 9%.
`O=C(Oc1c(CN2CCOCC2)cc(Cl)c2cccnc12)c1ccccc1` gave TSHR antag -16, PTHR1 agonist -2%, HEK293 tox -14%, GLP-1R inv ag inconclusive and GLP1R ag 3%.
COC(=O)c1cc(NC(=O)Nc2ccccc2)ccc1Cl was read as TSHR antag -14, PTHR1 agonist -7%, HEK293 tox -16%, GLP-1R inv ag 10µM* and GLP1R ag -9%.
Screening CCOc1ccc(NC(=O)c2ccccn2)cc1 returned TSHR antag 3, PTHR1 agonist -92%, HEK293 tox -9%, GLP-1R inv ag 2µM* and GLP1R ag -28%.
For CCCCN1C(=O)C(=O)NC[C@H]1Cc1cccc2ccccc12 the results were PTHR1 agonist -10%, HEK293 tox -8%, GLP-1R inv ag 4% and GLP1R ag 5%.
`Cc1ccc(CN(C)C(=O)CN2C(=O)NC3(CCCc4ccccc43)C2=O)c(C)c1` (centres undefined) gave TSHR antag 1, PTHR1 agonist -29%, HEK293 tox 1%, GLP-1R inv ag 3.2µM* and GLP1R ag 3%.
`COc1ccc2[nH]c3c4c(ccc3c2c1)C(=O)C=CC4=O` gave TSHR antag -33, PTHR1 agonist -8%, HEK293 tox 7.9µM*, GLP-1R inv ag inconclusive and GLP1R ag 11%.
COCCn1c(C)cc(C(=O)COC(=O)c2cc3c(s2)CCC3)c1C was read as TSHR antag -29, PTHR1 agonist -74%[57.5 µM], HEK293 tox -3%, GLP-1R inv ag inconclusive and GLP1R ag 0%.
For N=c1c2c(n(Cc3cccc(Cl)c3)c3c1CCC3)CCCC2 the results were TSHR antag -12, PTHR1 agonist -22%, HEK293 tox 5µM*, GLP-1R inv ag -2% and GLP1R ag -4%.
Screening CN1CCN(C(=O)CN2C(=O)NC(C)(c3ccc4ccccc4c3)C2=O)CC1 (centres undefined) returned TSHR antag -7, PTHR1 agonist inactive, HEK293 tox -14%, GLP-1R inv ag -9% and GLP1R ag 2%.
`CCC(C(=O)Nc1cc(Cl)ccc1OC)n1nc(-c2ccccc2)ccc1=O` (centres undefined) gave PTHR1 agonist -6%, HEK293 tox -27% and GLP-1R inv ag inconclusive.
CC12CCC(=O)N1C(C(=O)Nc1nc3ccc(Cl)cc3s1)CS2 (centres undefined) was read as TSHR antag -19, PTHR1 agonist -60%, HEK293 tox -3%, GLP-1R inv ag 2.8µM* and GLP1R ag 16%.
Screening CCc1ccc(N2CCn3c2nc2c3c(=O)n(CCc3ccccc3)c(=O)n2C)cc1 returned PTHR1 agonist 50µM*, HEK293 tox 6% and GLP-1R inv ag -8%.
`Cn1nnnc1SCC1=C(C(=O)O)N2C(=O)[C@@H](NC(=O)[C@H](OC=O)c3ccccc3)[C@H]2SC1` gave GLP1R ag -5%.
